Results: ChEMBL document CHEMBL3988442, “University of Dundee, Small-Polar-MMV Screening Library” (2021)
For some assays here: Results with a measured potency or affinity are listed apart.

Key:
Parameters in all cases: scale not given: direction of the effect not stated beside the values
[1] = target: Protein translocase subunit SecA (Escherichia coli (strain K12)) (UniProt P10408); experiment: Assay to Identify E. coli SecA ATPase Inhibitors; type: functional; conditions: 30 µM
[2] = target: T1, Ubiquitin-activating enzyme e1, putative (Leishmania donovani (strain BPK282A1)) (UniProt E9BSI1); experiment: Leishmania donovani Ubiquitin Activating Enzyme (LdE1); type: functional; conditions: 30 µM
T1 sequence (whole entry): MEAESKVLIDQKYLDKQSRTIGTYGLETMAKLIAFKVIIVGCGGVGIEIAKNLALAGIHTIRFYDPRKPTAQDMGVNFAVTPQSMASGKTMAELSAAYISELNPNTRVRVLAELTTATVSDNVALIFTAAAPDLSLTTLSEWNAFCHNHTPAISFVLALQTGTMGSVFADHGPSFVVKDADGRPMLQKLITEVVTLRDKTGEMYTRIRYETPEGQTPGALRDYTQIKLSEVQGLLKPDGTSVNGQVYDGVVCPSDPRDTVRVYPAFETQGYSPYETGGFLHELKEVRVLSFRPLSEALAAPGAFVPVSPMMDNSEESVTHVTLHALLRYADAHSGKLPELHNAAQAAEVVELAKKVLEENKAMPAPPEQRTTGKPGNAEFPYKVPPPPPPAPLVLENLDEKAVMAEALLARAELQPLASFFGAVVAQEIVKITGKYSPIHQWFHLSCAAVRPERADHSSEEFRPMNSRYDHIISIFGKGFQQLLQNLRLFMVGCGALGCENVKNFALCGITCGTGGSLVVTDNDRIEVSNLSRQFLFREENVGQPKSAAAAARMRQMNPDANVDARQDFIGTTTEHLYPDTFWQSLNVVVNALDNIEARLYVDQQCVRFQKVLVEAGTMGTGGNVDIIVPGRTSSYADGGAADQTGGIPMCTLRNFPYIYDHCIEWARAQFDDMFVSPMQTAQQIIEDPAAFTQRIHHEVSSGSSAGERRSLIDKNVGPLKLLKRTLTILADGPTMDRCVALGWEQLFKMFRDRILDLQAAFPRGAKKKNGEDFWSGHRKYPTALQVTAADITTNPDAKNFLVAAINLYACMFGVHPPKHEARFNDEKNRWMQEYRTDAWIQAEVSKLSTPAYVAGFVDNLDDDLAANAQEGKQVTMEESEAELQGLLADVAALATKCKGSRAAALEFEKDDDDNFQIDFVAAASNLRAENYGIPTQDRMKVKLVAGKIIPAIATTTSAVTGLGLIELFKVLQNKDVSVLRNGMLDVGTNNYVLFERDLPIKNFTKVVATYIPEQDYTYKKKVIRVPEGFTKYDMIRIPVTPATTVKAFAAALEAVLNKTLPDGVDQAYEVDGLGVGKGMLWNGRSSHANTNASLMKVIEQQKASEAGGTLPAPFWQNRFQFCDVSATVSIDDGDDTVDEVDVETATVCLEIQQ

[3] = target: AMP-activated protein kinase, AMPK (Homo sapiens) (UniProt P54646+O43741+P54619+Q9UGJ0+Q9Y478+Q13131+Q9UGI9); experiment: AMP-dependent Kinase enzyme assay. An in vitro enzyme assay that detects ADP turnover that is directly proportional to AMPK activity. This uses naive AMPK that is activated during the assay with MK-8722; type: functional; conditions: 30 µM
[4] = target: Sialic acid-binding Ig-like lectin 9 (Homo sapiens) (UniProt Q9Y336); experiment: Hs-Siglec9 ALPHAscreen SOP 20170721; conditions: 10 µM
Sialic acid-binding Ig-like lectin 9 (Homo sapiens), sequence (Q9Y336 whole entry): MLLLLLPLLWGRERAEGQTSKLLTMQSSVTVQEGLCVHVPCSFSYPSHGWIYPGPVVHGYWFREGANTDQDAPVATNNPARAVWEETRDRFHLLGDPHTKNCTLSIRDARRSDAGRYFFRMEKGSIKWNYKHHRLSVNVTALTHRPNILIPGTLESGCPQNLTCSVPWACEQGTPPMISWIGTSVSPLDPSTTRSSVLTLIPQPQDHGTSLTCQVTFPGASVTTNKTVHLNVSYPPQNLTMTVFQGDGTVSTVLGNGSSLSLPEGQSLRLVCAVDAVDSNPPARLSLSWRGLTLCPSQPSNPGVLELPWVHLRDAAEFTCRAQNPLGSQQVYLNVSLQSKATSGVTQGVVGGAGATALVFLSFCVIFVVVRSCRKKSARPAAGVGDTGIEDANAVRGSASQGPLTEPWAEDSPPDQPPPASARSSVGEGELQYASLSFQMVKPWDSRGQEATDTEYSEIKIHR

[5] = tested on: Trypanosoma cruzi; experiment: Trypanosoma cruzi phosphomannomutase and mannose-1-phosphate guanylyltransferase assay; type: functional; conditions: 10 µM
[6] = target: T2, Arginase-2, mitochondrial (Homo sapiens) (UniProt P78540); experiment: in vitro enzyme assay to detect the production of urea directly proportional to the activity of Arginase II; type: functional; conditions: 33.3 µM; further: in the data most compounds retested in dose-response had high values
T2 sequence (whole entry): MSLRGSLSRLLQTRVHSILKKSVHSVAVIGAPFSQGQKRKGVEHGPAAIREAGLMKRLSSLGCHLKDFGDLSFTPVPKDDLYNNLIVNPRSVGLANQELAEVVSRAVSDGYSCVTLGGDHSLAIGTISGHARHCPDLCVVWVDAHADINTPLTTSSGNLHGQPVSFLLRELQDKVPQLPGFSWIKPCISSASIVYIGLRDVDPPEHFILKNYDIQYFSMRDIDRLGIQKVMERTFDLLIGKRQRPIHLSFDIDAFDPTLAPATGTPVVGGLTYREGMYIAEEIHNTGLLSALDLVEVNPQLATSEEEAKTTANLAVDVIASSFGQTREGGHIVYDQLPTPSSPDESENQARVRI

[7] = target: T3, Proteasome subunit beta (Trypanosoma cruzi) (UniProt O96673); experiment: Trypanosoma cruzi proteasome chymotrypsin-like activity (TcProtChymo) assay.; further: in the data most compounds retested in dose-response had high values; type: functional; conditions: 9.37 µM
T3 sequence (whole entry): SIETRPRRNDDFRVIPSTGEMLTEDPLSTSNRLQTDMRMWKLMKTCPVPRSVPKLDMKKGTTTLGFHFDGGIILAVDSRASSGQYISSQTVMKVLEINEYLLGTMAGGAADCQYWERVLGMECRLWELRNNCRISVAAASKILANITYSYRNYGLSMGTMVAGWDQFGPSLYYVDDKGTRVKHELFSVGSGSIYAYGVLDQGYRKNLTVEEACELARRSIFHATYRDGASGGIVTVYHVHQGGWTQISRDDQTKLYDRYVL

[8] = organism: Homo sapiens; experiment: To identify inhibition of the IFN signalling (Jak-Stat) pathway via expression of an eGFP reporter gene under the control of an IFN-stimulated response element (ISRE) containing MxA promoter.; type: functional; conditions: 30 µM
[9] = target: T4, Tyrosyl-tRNA synthetase, putative (Trypanosoma cruzi (strain CL Brener)) (UniProt Q4DSP6); experiment: Trypanosoma cruzi tyrosyl tRNA synthetase (TcYRS) _High Tyrosine SOP; type: functional; conditions: 30 µM; further: in the data most compounds retested in dose-response had high values
T4 sequence (whole entry): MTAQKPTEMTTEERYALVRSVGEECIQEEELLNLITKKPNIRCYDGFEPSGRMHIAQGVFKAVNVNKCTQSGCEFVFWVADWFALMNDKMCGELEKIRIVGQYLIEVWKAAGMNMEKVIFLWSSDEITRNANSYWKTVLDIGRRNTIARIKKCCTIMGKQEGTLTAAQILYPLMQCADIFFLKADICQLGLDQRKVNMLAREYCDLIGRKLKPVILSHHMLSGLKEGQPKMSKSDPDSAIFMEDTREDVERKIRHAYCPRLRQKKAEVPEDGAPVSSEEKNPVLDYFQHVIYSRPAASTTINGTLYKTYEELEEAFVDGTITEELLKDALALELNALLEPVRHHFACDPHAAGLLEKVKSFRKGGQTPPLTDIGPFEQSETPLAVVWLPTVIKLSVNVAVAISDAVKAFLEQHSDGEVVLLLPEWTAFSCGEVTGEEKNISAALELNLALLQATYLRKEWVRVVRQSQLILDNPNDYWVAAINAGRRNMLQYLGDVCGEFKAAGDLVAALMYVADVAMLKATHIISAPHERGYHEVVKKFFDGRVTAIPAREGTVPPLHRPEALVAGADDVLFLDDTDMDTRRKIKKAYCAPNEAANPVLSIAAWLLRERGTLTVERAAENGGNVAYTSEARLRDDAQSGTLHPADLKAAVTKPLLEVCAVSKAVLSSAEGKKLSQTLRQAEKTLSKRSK

[10] = target: T4, Tyrosyl-tRNA synthetase, putative (Trypanosoma cruzi (strain CL Brener)); experiment: Trypanosoma cruzi tyrosyl tRNA synthetase (TcYRS) SOP; type: functional; conditions: 30 µM
[11] = target: Chromo domain-containing protein 1 (Saccharomyces cerevisiae (strain ATCC 204508 / S288c) (Baker's yeast)) (UniProt P32657); experiment: ScCHD-1 Enzyme Inhibition Assay; type: functional; conditions: 30 µM; further: in the data most compounds retested in dose-response had high values
Chromo domain-containing protein 1 (Saccharomyces cerevisiae (strain ATCC 204508 / S288c) (Baker's yeast)), sequence (P32657 whole entry, the tested form may be a part): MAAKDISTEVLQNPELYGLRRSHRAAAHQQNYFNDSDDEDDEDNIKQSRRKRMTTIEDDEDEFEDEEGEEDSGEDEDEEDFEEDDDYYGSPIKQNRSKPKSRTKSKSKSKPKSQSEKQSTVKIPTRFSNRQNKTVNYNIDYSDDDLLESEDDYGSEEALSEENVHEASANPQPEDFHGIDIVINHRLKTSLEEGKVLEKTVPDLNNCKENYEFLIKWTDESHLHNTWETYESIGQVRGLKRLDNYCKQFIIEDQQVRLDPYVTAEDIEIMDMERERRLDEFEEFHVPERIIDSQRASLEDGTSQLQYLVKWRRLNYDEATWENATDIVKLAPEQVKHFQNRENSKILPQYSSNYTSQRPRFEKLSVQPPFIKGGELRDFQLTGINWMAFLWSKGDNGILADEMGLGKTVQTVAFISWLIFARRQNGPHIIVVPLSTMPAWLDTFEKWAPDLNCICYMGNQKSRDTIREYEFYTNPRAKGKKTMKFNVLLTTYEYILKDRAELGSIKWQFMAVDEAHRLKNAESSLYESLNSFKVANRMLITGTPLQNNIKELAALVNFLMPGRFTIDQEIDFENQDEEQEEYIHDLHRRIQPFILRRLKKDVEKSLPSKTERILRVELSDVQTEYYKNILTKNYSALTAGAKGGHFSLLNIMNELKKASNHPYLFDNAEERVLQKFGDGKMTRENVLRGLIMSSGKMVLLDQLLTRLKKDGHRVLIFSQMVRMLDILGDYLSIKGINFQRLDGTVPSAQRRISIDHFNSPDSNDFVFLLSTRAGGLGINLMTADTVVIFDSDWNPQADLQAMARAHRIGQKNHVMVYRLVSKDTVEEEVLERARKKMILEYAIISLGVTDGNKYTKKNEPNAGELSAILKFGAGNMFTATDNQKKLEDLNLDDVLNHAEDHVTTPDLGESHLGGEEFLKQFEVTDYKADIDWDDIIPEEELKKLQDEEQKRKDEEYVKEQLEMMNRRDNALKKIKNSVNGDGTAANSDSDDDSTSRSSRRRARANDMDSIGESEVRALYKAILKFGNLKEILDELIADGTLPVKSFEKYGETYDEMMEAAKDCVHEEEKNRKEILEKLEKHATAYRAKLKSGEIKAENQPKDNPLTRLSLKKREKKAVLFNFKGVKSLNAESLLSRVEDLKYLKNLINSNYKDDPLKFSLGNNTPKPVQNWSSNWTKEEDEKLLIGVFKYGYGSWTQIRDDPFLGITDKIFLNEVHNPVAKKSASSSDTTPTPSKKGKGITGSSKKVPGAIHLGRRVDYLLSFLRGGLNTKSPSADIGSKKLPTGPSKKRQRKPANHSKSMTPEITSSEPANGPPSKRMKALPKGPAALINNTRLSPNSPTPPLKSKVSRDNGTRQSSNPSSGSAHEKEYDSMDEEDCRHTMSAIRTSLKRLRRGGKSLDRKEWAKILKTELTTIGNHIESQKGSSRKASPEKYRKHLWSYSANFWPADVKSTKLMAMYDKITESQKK

Protein translocase subunit SecA (Escherichia coli (strain K12)), sequence (P10408 whole entry): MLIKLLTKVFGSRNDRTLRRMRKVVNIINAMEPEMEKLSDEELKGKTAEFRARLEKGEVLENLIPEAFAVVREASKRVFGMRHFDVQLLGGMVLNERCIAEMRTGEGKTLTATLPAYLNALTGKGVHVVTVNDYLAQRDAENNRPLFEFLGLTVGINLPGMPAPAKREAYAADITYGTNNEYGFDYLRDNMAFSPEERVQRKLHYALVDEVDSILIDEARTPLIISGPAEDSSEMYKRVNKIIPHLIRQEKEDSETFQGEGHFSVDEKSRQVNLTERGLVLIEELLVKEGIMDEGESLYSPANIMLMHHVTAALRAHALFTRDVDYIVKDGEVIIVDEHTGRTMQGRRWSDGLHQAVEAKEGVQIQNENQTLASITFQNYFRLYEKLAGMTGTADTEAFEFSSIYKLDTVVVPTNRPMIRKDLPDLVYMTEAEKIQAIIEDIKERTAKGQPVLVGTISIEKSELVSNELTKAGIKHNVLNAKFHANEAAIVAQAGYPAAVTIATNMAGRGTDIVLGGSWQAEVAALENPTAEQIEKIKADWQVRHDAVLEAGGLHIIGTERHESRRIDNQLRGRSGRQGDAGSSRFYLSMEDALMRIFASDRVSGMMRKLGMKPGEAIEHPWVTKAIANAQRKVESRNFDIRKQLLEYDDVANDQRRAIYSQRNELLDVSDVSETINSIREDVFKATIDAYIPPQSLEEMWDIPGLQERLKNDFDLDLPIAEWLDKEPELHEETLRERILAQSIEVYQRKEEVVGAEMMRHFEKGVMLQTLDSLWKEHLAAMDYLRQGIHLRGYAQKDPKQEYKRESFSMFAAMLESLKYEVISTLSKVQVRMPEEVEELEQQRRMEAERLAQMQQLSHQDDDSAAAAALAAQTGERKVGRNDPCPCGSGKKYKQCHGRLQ

Row | SMILES | Percent Effect [1] | Percent Effect [2] | Percent Effect [3] | Percent Effect [4] | Percent Effect [5] | Percent Effect [6] | Percent Effect [7] | Percent Effect [8] | Percent Effect [9] | Percent Effect [10] | Percent Effect [11]
1 | CC(C)Cc1noc(CN2CCN(C(=O)c3ccco3)CC2)n1 | 1.31% | 2.74% | 2.5% | 1.08% | 3.17% | 0% | 8.99% | 5.51% | 5.21% | 8.64% | -2.76%
2 | CCS(=O)(=O)N1CCC2(CC1)CC(Oc1ccccn1)CO2 (configuration not stated) | -0.483% | 10.4% | 4.49% | -1.15% | -5.23% | 7.1% | 11% | 17.8% | 2.12% | 3.85% | -7.08%
3 | Cc1cc2nc(SCC(=O)N3CCCC3)n(C(C)C)c(=O)c2[nH]1 | -2.21% | 21.1% | -3.68% | -13.3% | 2.63% | -1.18% | 19.5% | 17.9% | 1.06% | 10.4% | -6.22%
4 | Cc1ccc2c(ccn2CCC(=O)N2CCC(C(N)=O)CC2)c1 | -2.26% | 6.67% | 6.01% | 7.91% | -0.393% | -12.2% | 16.6% | -3.73% | 5.29% | 7.69% | -3.32%
5 | O=C(c1n[nH]c2c1CCN(Cc1nccs1)C2)N1CCCC1 | -4.94% | 5.41% | -4.39% | 22.5% | 4.4% | 0.744% | 8.33% | -0.319% | 5.38% | 6.17% | -10.3%
6 | O=C(NCCn1ccc(-c2ccccn2)n1)c1ccncc1 | -1.48% | 8.22% | -7.04% | 17.5% | 6.46% | -3.18% | 9.94% | 4.13% | 2.15% | 10% | -3.21%
7 | CCc1ccc(C(=O)N2CCCC(c3noc(CC)n3)C2)o1 (configuration not stated) | -0.983% | 2.6% | 7.44% | 4.61% | 3.04% | 0.21% | 4.12% | 3.88% | 0.952% | 7.06% | -10.5%
8 | CS(=O)(=O)N1CCc2nc(NC(=O)Nc3c(F)cccc3F)sc2C1 | -4.94% | -11% | -0.62% | -0.122% | -5.49% | 0% | 4.97% | 1.79% | 4.3% | 12.5% | 1.62%
9 | CC(Cc1ccco1)NC(=O)Nc1ccc(S(C)(=O)=O)nc1 (configuration not stated) | -4.47% | 18.4% | -6.45% | -1.24% | 4.13% | -0.383% | 9.52% | 21.8% | 9.31% | 19.5% | -12.4%
10 | CN(Cc1ccc(Cl)s1)C1CCCN(c2cccnn2)C1 (configuration not stated) | -0.186% | -18.4% | 14.3% | 0.257% | 1.27% | 15.4% | 7.19% | 10.5% | 9.57% | 10.4% | -1.67%
11 | Cc1cc(C)nc(Nc2cc(C3CCCN(C)C3)nc(C)n2)n1 (configuration not stated) | -3.56% | 9.46% | -3.72% | 6.27% | 1.19% | -1.62% | 9.2% | 1.68% | 4.3% | 11.7% | -18.4%
12 | Cn1cnnc1C1CCCN(C(=O)c2ccccc2Cl)C1 (configuration not stated) | -3.26% | 18.2% | -0.796% | -3.37% | 1.67% | 0.632% | 5.74% | 6.09% | 11.4% | 25.9% | -17.8%
13 | CN(Cc1cccs1)C(=O)CN1CCCC1Cn1cncn1 (configuration not stated) | -1.48% | 10.4% | -63.7% | 2.24% | -1.08% | -5.52% | 20.3% | -3.55% | 7.53% | 13.6% | -2.25%
14 | CCn1cc(NC(=O)C2CCN(CCOC(C)C)CC2)cn1 | -6.99% | 7.89% | -2.47% | -0.756% | -6.07% | -3.6% | 3.98% | 6.54% | 2.46% | 3.7% | 0.215%
15 | CC(C)OCCC(=O)N(C)CCCc1cc(-c2ccccc2)no1 | 2.05% | 18.9% | 5.99% | -0.12% | -8.08% | -1.66% | 13.3% | 22% | -1.98% | 3.66% | -5.36%
16 | O=S(=O)(C1CC1)N1CCO[C@H]2[C@H](OCC3CCCC3)CC[C@@H]21 | -4.67% | 0% | 1.22% | -1.17% | 4.83% | -45.7% | 2.05% | -5.99% | 0% | 5% | -4.13%
17 | Cc1nc([C@@H]2C[C@@H]3CCN(C(=O)c4ccnnc4)C[C@H]3O2)sc1C | -3.66% | 18.2% | -2.5% | -0.581% | 5.42% | 1.94% | 14.4% | 16.5% | 4.23% | 16.7% | -7.55%
18 | CC(=O)N1CCN(C(=O)CN2CCc3c(ncn3C3CC3)C2)CC1 | -0.513% | 19% | -1.56% | -4.08% | 1.33% | 5.38% | 17.5% | 11.7% | 1.04% | 5.06% | -19.7%
19 | Cc1ccc(CNC(CN2CCN(C)CC2)c2ccccc2)cc1 (configuration not stated) | -5.66% | 8.11% | -8.66% | -0.353% | -2.05% | -1.74% | 7.64% | 13.4% | 3.23% | 8.64% | -3.22%
20 | COCCCN1CCCN(C(C)c2nc(C3CC3)no2)CC1 (configuration not stated) | -1.91% | 8.11% | -3.11% | 15.8% | 4.74% | -13.5% | 6.46% | -3.07% | 4.95% | 15.8% | -1.39%
21 | CC(C)CN1CCCn2nc(CNC(=O)CCN)cc2C1 | -6.28% | 5.33% | 4.29% | 6.76% | 1.85% | 3.65% | 13.4% | 7.88% | 6.01% | 16.1% | -5.7%
22 | Cc1cc(CN2CCOC(CN(C)c3cccnn3)C2)no1 (configuration not stated) | -4.31% | 0% | 18.6% | -5.84% | 3.23% | -0.21% | 6.39% | 1.91% | 0.952% | 2.35% | -18.6%
